The results in this text go back to PubChem BioAssay (Tox21).

For assay [1], the target named is Aryl hydrocarbon receptor (Homo sapiens) (UniProt P35869). The assay can be described thus: qHTS assay to identify small molecule that activate the aryl hydrocarbon receptor (AhR) signaling pathway (AID 743085). Further: nearly all actives have a fitted effect of over 15% in size. Further: potency means the concentration at half of the fitted maximal effect.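 On activation: HG2L7.5c1 human HepG2 liver cells with stably integrated DRE-driven firefly reporter; series mostly up to about 70 µM.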 A digest of the protocol: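 Reporter assay in engineered HepG2 line HG2L7.5c1, whose plasmid carries twenty dioxin responsive elements upstream of firefly luciferase. Treatment lasted 24 h at 37C; ONE-Glo luminescence gauged induction.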
(In general: qHTS replaces the single test concentration by a dilution series.)

A short description of assay [2]: qHTS assay to identify small molecule that activate the aryl hydrocarbon receptor (AhR) signaling pathway - cell viability counter screen (AID 743086).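 Further: HepG2 liver cells carrying the AhR DRE luciferase reporter; series mostly up to about 70 µM; nearly all actives have a fitted effect of over 45% in size.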 Summed up:
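HepG2-AhR-luc (HG2L7.5c1) cells, 4000/well, were preincubated 5 h at 37C, exposed to compound in qHTS format for 24 hr at 37C, then given CellTiter-Fluor for 30 min; viability was read as fluorescence in the reporter wells.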

A short description of assay [3]: qHTS assay for small molecule agonists of the antioxidant response element (ARE) signaling pathway - cell viability counter screen (AID 743203; calls by dose curve; further: nearly all actives have a fitted effect of over 55% in size). A digest of the protocol:
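Compounds in DMSO were pinned onto ARE-bla HepG2 cells plated 5 hrs earlier at 2,000 cells/well. Sixteen hours later at 37C/5% CO2, CellTiter-Glo was added and luminescence measured after 30 min at room temperature.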

Assay [4] in a line: qHTS assay for small molecule activators of the heat shock response signaling pathway - cell viability counter screen (AID 743209). Further: nearly all actives have a fitted effect of over 50% in size. Summed up:
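Counter screen for cytotoxicity in HeLa HSE-bla reporter cells. Treatment was 5 h at 37 C; viability was detected by luminescent ATP assay (CellTiter-Glo) in the same wells as the beta-lactamase read.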

Assay [5] concerns the target Peroxisome proliferator-activated receptor delta (Homo sapiens) (UniProt Q03181). Description: qHTS assay to identify small molecule agonists of the peroxisome proliferator-activated receptor delta (PPARd) signaling pathway (AID 743212; calls by dose curve). A digest of the protocol:
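A PPARd-bla HEK293H line with beta-lactamase under an Upstream Activator Sequence is treated with compounds at 37 C. Substrate loading for 2 h at room temperature precedes the fluorescence measurement.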

Assay [6] is described as follows: qHTS assay to identify small molecule antagonists of the peroxisome proliferator-activated receptor delta (PPARd) signaling pathway - cell viability counter screen (AID 743213). Further: nearly all actives have a fitted effect of over 50% in size. Summed up:
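PPARd-bla HEK293H cells (3000/well) got compound plus 300 nM L165041 agonist for 17 h at 37 C. Viability in the same wells came from CellTiter-Glo luminescence after 30 min at room temperature.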

A short description of assay [7]: qHTS assay to identify small molecule antagonists of the farnesoid-X-receptor (FXR) signaling pathway - cell viability counter screen (AID 743221; active means well fitted cell-killing curve with a large enough effect in the repeat runs, not every such curve was filed as active; further: nearly all actives have a fitted effect of over 50% in size). Summed up:
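CellTiter-Glo, 30 min RT, luminescence; same wells as the LiveBLAzer FRET read. Cells: FXR-UAS-bla HEK 293T. Treatment: compound with chenodeoxycholic acid 50 uM final, 16 h at 37 C.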

Assay [8] has as its target Vitamin D3 receptor (Homo sapiens) (UniProt P11473). Description: qHTS assay to identify small molecule agonists of the vitamin D receptor (VDR) signaling pathway (AID 743222; calls by dose curve; further: potency means the concentration at half of the fitted maximal effect). A digest of the protocol: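 VDR-bla cells were seeded, left 4 h, treated with compounds in DMSO for 16 h, incubated 2 h at RT with B/G FRET substrate, and read for fluorescence.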
Assay [9] has the same target. The assay can be described thus: qHTS assay to identify small molecule antagonists of the vitamin D receptor (VDR) signaling pathway (AID 743223; active means well fitted inhibition curve with a large enough effect in the signal ratio in the repeat runs, not every such curve was filed as active; the % refers to the signal ratio). Summed up: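 After VDR-bla cells are plated and left 4 h at 37C, DMSO-dissolved compounds and 3 nM (final) calcitriol agonist are added. Incubation continues 16 h at 37C; FRET beta-lactamase substrate then develops 2 h at room temperature.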

Assay [10] addresses Peroxisome proliferator-activated receptor gamma (Homo sapiens) (UniProt P37231). The assay can be described thus: qHTS assay to identify small molecule agonists of the peroxisome proliferator-activated receptor gamma (PPARg) signaling pathway (AID 743094; active means well fitted activation curve with a large enough effect in the signal ratio in the repeat runs, not every such curve was filed as active; the % refers to the signal ratio; further: potency means the concentration at half of the fitted maximal effect). A digest of the protocol: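 Following 5 h plating at 37C, PPARg-bla HEK293H cells receive compound or DMSO for 17 h; fluorescence intensity is recorded after LiveBLAzer B/G loading for 1 h at room temperature.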

Assay [11] has the same target. The assay can be described thus: qHTS assay to identify small molecule antagonists of the peroxisome proliferator-activated receptor gamma (PPARg) signaling pathway (AID 743191; calls by dose curve; further: series mostly up to about 63 µM; nearly all actives have a fitted effect of over 30% in size). Summed up: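 GeneBLAzer PPARg UAS-bla HEK293H cells carrying a UAS-driven beta-lactamase reporter were plated at 3000 cells/well, preincubated 5 h at 37C, then given compound for 17 h at 37C; LiveBLAzer B/G FRET substrate was read after 1 h at room temperature.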

Assay [12] has as its target Peroxisome proliferator-activated receptor delta (Homo sapiens) (UniProt Q03181). Description: qHTS assay to identify small molecule antagonists of the peroxisome proliferator-activated receptor delta (PPARd) signaling pathway (AID 743215; active means well fitted inhibition curve with a large enough effect in the signal ratio in the repeat runs, not every such curve was filed as active; the % refers to the signal ratio;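 further: cells stimulated with agonist L165041 at 300 nM final during compound exposure; series mostly up to about 62 µM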). A digest of the protocol:
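With L165041 present at 300 nM final, compounds were incubated 17 h at 37 C on PPARd UAS-bla HEK293H cells. A FRET-based beta-lactamase substrate was then applied for 2 h at room temperature and fluorescence intensity recorded.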

Assay [13] addresses Bile acid receptor (Homo sapiens) (UniProt Q96RI1). Description: qHTS assay to identify small molecule antagonists of the farnesoid-X-receptor (FXR) signaling pathway (AID 743217; active means well fitted inhibition curve with a large enough effect in the signal ratio in the repeat runs, not every such curve was filed as active; the % refers to the signal ratio). A digest of the protocol: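 In this cell-based antagonist screen, inhibition of CDCA-driven (50 uM final) UAS-beta-lactamase expression in HEK 293T cells was measured by FRET fluorescence following 16 h compound exposure at 37 °C.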

Assay [14] can be described thus: qHTS assay to identify small molecule agonists of the farnesoid-X-receptor (FXR) signaling pathway - cell viability counter screen (AID 743218). Further: nearly all actives have a fitted effect of over 45% in size. Further: potency means the concentration at half of the fitted maximal effect. Summed up:
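After 16 h at 37 C with test compounds, FXR-bla HEK 293T cells were given LiveBLAzer B/G substrate for 2 h at RT and then CellTiter-Glo; luminescence was taken after 30 min.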

Assay [15] addresses Bile acid receptor (Homo sapiens) (UniProt Q96RI1). The assay can be described thus: qHTS assay to identify small molecule agonists of the farnesoid-X-receptor (FXR) signaling pathway (AID 743220; active means well fitted activation curve with a large enough effect in the signal ratio in the repeat runs, not every such curve was filed as active; the % refers to the signal ratio). Summed up:
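Beta-lactamase reporter under UAS control in GeneBLAzer FXR HEK 293T cells (5000/well) measured with LiveBLAzer FRET substrate after 2 h at room temperature. Compound exposure lasted 16 h at 37C.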

Assay [16] can be described thus: qHTS assay to identify aromatase inhibitors - cell viability counter screen (AID 743084).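 Further: cells stimulated with testosterone during compound exposure; nearly all actives have a fitted effect of over 55% in size.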 Further: potency means the concentration at half of the fitted maximal effect.
Assay [17] in a line: qHTS assay to identify small molecule agonists of the peroxisome proliferator-activated receptor delta (PPARd) signaling pathway - cell viability counter screen (AID 743211). Further: nearly all actives have a fitted effect of over 55% in size. Summed up: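 Multiplexed format: after the 2 h room-temperature LiveBLAzer B/G FRET step, CellTiter-Glo was added to the same wells. Luminescence after 30 min gave cell viability; compound exposure was 17 h at 37C.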

The nature of assay [18]: qHTS assay to identify small molecule antagonists of the peroxisome proliferator-activated receptor gamma (PPARg) signaling pathway - cell viability counter screen (AID 743194). Further: nearly all actives have a fitted effect of over 55% in size. Summed up:
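PPARg-UAS-bla HEK293H cells were plated, rested 5 h at 37 C, then treated with compounds plus rosiglitazone (50 nM final) for 17 h at 37 C; viability was then read by CellTiter-Glo luminescence after 30 min at room temperature.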

Assay [19] is described as follows: qHTS assay for small molecule activators of the heat shock response signaling pathway (AID 743210; active means well fitted activation curve with a large enough effect in the signal ratio in the repeat runs, with a control signal flat, not every such curve was filed as active; the % refers to the signal ratio;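 further: HeLa cells with beta-lactamase reporter driven by heat shock elements; series mostly up to about 63 µM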). Summed up: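 Reporter gene assay: HeLa cells stably bearing an HSE-bla construct, compound treatment 5 h at 37 C, LiveBLAzer substrate 2.5 h at RT, fluorescence intensity.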
Assay [20] can be described thus: qHTS assay for small molecule agonists of the antioxidant response element (ARE) signaling pathway (AID 743202; active means well fitted activation curve with a large enough effect in the signal ratio in the repeat runs, not every such curve was filed as active; the % refers to the signal ratio; further: potency means the concentration at half of the fitted maximal effect). A digest of the protocol:
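Compounds delivered in DMSO to ARE-bla HepG2 cells (2,000 cells/well, pre-incubated 5 h) and left 16 h at 37 C. LiveBLAzer B/G FRET substrate then added for 2 h at RT before fluorescence reading.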

Results filed as inconclusive are left out. A number with no mark means an inactive call. The source made the active and inactive calls. Unless noted, the call rests on the fitted dose curve; in most records, active means well fitted curve in the direction sought with a large enough effect in the repeat runs; inconclusive means weak or mixed curves; inactive means no such curve, though single readings can be large; an effect the other way counts as inactive or inconclusive.
On the % scale 0 is the no-effect control and ±100 the full control effect.

Chain of Bile acid receptor (Homo sapiens) (Q96RI1 whole entry, looked up): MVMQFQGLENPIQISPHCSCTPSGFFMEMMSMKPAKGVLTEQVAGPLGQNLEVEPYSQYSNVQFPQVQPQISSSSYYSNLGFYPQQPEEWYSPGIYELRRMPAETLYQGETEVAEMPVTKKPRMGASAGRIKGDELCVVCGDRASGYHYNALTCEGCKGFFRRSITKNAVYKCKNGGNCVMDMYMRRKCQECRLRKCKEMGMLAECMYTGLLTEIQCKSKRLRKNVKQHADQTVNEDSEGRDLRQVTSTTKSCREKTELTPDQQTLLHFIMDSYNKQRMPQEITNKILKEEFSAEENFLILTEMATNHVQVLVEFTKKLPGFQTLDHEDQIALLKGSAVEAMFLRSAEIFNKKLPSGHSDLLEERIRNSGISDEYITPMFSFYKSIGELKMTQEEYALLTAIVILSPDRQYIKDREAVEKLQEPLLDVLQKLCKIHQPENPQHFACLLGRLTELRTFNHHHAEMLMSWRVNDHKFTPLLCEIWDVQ
Chain of Peroxisome proliferator-activated receptor gamma (Homo sapiens) (P37231 whole entry, looked up): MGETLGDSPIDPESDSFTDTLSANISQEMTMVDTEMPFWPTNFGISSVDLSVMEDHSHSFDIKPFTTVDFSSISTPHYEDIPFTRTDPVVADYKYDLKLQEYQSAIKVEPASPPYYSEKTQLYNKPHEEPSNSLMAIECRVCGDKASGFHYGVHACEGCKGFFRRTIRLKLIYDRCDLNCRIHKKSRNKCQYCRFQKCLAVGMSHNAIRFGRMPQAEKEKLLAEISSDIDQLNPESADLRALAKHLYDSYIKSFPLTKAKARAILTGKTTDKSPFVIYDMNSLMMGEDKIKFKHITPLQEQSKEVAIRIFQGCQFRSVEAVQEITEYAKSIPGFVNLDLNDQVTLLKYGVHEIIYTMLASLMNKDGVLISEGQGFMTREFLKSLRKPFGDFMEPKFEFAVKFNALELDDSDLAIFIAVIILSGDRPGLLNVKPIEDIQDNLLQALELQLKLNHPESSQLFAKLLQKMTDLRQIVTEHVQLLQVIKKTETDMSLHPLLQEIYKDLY
Chain of Aryl hydrocarbon receptor (Homo sapiens) (P35869 whole entry, looked up): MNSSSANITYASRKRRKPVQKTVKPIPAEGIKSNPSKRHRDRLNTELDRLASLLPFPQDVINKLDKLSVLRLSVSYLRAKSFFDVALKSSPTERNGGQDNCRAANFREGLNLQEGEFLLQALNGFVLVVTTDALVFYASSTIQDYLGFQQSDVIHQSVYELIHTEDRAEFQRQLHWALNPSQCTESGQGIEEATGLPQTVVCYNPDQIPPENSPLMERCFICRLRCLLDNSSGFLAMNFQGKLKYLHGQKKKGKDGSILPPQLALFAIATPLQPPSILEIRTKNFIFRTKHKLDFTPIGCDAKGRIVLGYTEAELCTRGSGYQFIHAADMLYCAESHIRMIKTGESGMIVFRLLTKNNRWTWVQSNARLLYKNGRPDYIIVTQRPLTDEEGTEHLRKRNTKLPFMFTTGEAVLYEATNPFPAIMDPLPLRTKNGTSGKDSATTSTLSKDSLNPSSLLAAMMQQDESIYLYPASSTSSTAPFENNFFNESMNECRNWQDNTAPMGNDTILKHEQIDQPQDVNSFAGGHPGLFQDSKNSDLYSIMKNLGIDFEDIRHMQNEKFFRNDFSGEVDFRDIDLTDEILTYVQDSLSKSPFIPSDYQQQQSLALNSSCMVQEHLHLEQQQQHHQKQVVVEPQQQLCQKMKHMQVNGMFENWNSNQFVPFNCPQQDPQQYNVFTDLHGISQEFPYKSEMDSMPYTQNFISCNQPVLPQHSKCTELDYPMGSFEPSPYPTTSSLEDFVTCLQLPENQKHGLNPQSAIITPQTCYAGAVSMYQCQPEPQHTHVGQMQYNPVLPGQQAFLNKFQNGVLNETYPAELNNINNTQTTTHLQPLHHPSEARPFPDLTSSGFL
Chain of Vitamin D3 receptor (Homo sapiens) (P11473 whole entry, looked up): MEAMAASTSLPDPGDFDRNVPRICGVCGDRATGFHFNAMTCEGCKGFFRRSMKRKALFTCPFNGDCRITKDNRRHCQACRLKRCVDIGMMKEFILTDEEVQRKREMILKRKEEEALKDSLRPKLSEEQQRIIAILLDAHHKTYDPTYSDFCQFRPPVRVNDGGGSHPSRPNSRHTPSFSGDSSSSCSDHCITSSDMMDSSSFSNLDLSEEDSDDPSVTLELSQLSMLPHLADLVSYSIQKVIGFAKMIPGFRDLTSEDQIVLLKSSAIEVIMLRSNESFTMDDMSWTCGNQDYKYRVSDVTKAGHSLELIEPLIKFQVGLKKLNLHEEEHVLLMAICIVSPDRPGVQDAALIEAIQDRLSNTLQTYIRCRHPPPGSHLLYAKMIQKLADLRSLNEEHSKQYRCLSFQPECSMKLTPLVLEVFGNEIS
Chain of Peroxisome proliferator-activated receptor delta (Homo sapiens) (Q03181 whole entry, looked up): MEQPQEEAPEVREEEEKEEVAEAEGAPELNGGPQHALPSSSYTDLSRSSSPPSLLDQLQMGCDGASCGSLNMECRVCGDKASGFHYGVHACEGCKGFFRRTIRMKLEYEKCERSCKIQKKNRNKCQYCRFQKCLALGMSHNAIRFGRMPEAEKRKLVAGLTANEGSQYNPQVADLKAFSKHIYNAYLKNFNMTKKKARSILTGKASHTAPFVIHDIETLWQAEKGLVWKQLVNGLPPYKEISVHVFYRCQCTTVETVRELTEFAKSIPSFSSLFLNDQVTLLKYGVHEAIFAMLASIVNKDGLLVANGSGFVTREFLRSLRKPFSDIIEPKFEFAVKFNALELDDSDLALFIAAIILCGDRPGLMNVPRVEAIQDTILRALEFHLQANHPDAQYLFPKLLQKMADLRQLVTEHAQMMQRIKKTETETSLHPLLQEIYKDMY

In the case of `O=C(O)c1ccc(-n2nc(-c3ccccc3O)nc2-c2ccccc2O)cc1`, the Potency entry in [1], in [2], in assay [3], in [4], in [5] and in [6] was “inactive” in each case. Also, the Potency entry in assay [7] and in assay [8] was “inactive” each time. In assay [9], the outcome was inactive.

`CN1C[C@H]2c3ccccc3Oc3ccc(Cl)cc3[C@@H]2C1`: in [1], the Potency was 13.3 µM (active). In addition, the Potency result in assay [10], in assay [11], in assay [3], in [4], in [5] and in assay [12] was “inactive” each time. Further, the Potency entry in assay [13], in assay [14], in assay [15], in assay [7] and in [8] was “inactive” throughout. Further, the outcome in [9] was inactive.

Regarding `Brc1c2ccccc2c(Br)c2ccccc12`, the activity change, negative = cytotoxicity in assay [16] is 12.2% [at 8.47 µM]; in [4], 2.9% [at 5.95 µM]; in [17], 11.2% [at 5.95 µM]. Further, the viability change, negative = cytotoxic is -2.96% [at 8.47 µM] in assay [2], 3.8% [at 8.36 µM] in assay [3] and -15% [at 6.26 µM] in assay [6]. For the same molecule, the Potency in assay [10] is 1.98 µM (active). The ratio activity, negative = inhibition in assay [12] is -10.9% [at 6.26 µM]. In addition, in [13], the activity change, negative = inhibition is 14.8% [at 5.95 µM].

Take `O=C1CCCCCCCCCCCC(=O)OCCO1`: the Potency result in [1], in assay [2], in [10], in assay [18], in assay [3] and in assay [4] was “inactive” in each case. The Potency entry in [19], in assay [17], in assay [5], in assay [6], in [7] and in assay [8] was “inactive” in each case.

`Nc1cc(C(=O)O)c(O)c(S(=O)(=O)O)c1`: the Potency entry in assay [1], in assay [2], in assay [10], in assay [20], in assay [3] and in [4] was “inactive” each time. Besides, the Potency result in assay [17], in assay [6], in assay [14], in assay [7] and in [8] was “inactive” each time. Further, the result in assay [9] was inactive.

As for `COC(=O)C1=C(C)NC(COC(N)=O)=C(C(=O)OC(C)C)C1c1cccc(Cl)c1Cl` (stereo unspecified), the Potency entry in assay [1], in assay [3], in assay [4], in assay [17], in assay [6] and in [14] was “inactive” each time. For the same molecule, the Potency entry in [7] is “inactive”. The Potency was 21.3 µM (active) in [10] and 29.8 µM (active) in [8].

On to `Cc1ccc(N=Nc2c(O)c(C(=O)O)cc3ccccc23)c(S(=O)(=O)O)c1`, for which, in assay [16], the Potency was 6.65 µM (active). In addition, the Potency result in [10], in assay [11], in [3], in assay [4], in assay [19] and in assay [17] was “inactive” each time. The Potency entry in assay [5], in assay [6], in assay [12], in assay [14] and in [7] was “inactive” throughout.

Consider `C#C[C@]1(O)CC[C@H]2[C@@H]3CCc4cc(OC5CCCC5)ccc4[C@H]3CC[C@@]21C`, for which the Potency entry in assay [16], in assay [2], in assay [10], in [18], in assay [4] and in assay [19] was “inactive” each time. For the same molecule, the Potency result in assay [8] was “inactive”. Further, the Potency in [14] is 26.6 µM (active). Also, the call in assay [9] was inactive.

For the molecule `CC(C)Nc1ccc(NC(C)C)c2c1C(=O)c1ccccc1C2=O`, the Potency entry in assay [16], in assay [2], in [10], in assay [4], in assay [17] and in assay [5] was “inactive” throughout. For the same molecule, the Potency result in [6], in [12], in [15] and in [8] was “inactive” in each case. Also, the outcome in [9] was inactive.

For the molecule `O=C1[C@H]2CCCC[C@H]2C(=O)N1CCCCN1CCN(c2nsc3ccccc23)CC1`, the Potency was 29.8 µM (active) in assay [16] and 23.7 µM (active) in assay [20]. The Potency entry in [3], in [4], in assay [6], in assay [12], in assay [13] and in assay [14] was “inactive” each time. For the same molecule, the Potency result in [15] and in [7] was “inactive” throughout.
